Test results reported in the supplement of paper PMC10849652.
About 7,900 targets were measured; listed, in parts, are those with a hit and a random draw of the rest. About 0.6% of all pairs of compound and target were hits.

Legend:
Assay in all cases: log2 fold change, soluble protein after heating vs DMSO (PISA); higher = thermal stabilisation; K562 cells, 10 uM, 30 min; active = over 0.2 and 3.5 SD of the protein, either way, in both replicates (recomputed)
[1] = compound: C1=CC=C(C=C1)[C@H](COC2=CC3=C(C=C2)NC(=O)N3)NC(=O)C4=CC=CN(C4=O)CC5=CC(=C(C=C5)F)F
How it was run: (§1)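 Thermal stability values are relative to control samples and come from duplicates. They are expressed as log2 fold changes. For measurement, K562 cells (2×10^6 cells/mL) received 10 μM compound for 30 min, and aliquots were heated for 3 min over 48°C-58°C, pooled, and extracted at 4°C in PBS with 0.5% NP-40. Soluble protein, the supernatant after 21,000xg for 90 min, was quantified by TMTpro 16plex LC-MS/MS with equalised channel sums.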

[2] = compound: CC1=C(SC2=C1C(=N[C@H](C3=NN=C(N32)C)CC(=O)N)C4=CC=C(C=C4)Cl)C
How it was run: as §1

[3] = compound: CC1=C2C(=CC=C1)N=C(N(C2=O)C3=CC=CC=C3C)CN4C=NC5=C(N=CN=C54)N
How it was run: as §1

[4] = compound: Cc1sc2c(c1C)C(c1ccc(Cl)cc1)=N[C@@H](CC(=O)OC(C)(C)C)c1nnc(C)n1-2
How it was run: as §1

[5] = compound: c1ccc([C@@H]2C[C@H]2NC2CCNCC2)cc1
How it was run: as §1

Measured: log2 fold change

SDHAF2 (UniProt Q9NX18)
Sequence of UniProt Q9NX18 (Q9NX18 whole entry, looked up): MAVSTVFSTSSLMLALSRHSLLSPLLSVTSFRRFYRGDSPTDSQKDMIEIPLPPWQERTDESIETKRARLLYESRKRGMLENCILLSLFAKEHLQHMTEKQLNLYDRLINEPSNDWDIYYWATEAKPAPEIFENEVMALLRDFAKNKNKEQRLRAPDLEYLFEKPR
inactive: [1] -0.02 | [2] 0.078 | [3] -0.013 | [4] -0.097 | [5] -0.096

ROCK1 (UniProt Q13464)
inactive: [1] -0.017 | [2] 0.027 | [3] 0.032 | [4] -0.018 | [5] -0.015

SETMAR (UniProt Q53H47)
inactive: [1] 0.001 | [2] 0.096 | [3] 0.033 | [4] -0.031 | [5] -0.02

RSL1D1 (UniProt O76021)
inactive: [1] 0.18 | [2] -0.349 | [3] -0.241 | [4] 0.178 | [5] 0.031

SERINC3 (UniProt Q13530)
inactive: [1] -0.062 | [2] 0.045 | [3] 0.071 | [4] -0.062 | [5] 0.133

SCAF8 isoform 2 (UniProt Q9UPN6)
inactive: [1] -0.072 | [2] 0.099 | [3] 0.254 | [4] -0.016 | [5] 0.012

RELA (UniProt Q04206)
inactive: [1] -0.013 | [2] 0.056 | [3] 0.03 | [4] 0.031 | [5] 0.008

SCO2 (UniProt O43819)
Sequence of UniProt O43819 (O43819 whole entry, looked up): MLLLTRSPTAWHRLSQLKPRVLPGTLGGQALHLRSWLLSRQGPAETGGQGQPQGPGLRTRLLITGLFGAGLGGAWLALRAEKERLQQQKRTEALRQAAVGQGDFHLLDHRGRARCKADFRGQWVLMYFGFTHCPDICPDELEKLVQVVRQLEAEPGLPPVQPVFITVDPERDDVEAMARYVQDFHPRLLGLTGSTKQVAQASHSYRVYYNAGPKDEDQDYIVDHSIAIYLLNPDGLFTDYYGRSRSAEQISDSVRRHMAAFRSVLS
inactive: [1] -0.03 | [2] -0.108 | [3] -0.041 | [4] -0.098 | [5] 0.023

SEC24A (UniProt O95486)
Sequence of UniProt O95486 (O95486 whole entry, looked up): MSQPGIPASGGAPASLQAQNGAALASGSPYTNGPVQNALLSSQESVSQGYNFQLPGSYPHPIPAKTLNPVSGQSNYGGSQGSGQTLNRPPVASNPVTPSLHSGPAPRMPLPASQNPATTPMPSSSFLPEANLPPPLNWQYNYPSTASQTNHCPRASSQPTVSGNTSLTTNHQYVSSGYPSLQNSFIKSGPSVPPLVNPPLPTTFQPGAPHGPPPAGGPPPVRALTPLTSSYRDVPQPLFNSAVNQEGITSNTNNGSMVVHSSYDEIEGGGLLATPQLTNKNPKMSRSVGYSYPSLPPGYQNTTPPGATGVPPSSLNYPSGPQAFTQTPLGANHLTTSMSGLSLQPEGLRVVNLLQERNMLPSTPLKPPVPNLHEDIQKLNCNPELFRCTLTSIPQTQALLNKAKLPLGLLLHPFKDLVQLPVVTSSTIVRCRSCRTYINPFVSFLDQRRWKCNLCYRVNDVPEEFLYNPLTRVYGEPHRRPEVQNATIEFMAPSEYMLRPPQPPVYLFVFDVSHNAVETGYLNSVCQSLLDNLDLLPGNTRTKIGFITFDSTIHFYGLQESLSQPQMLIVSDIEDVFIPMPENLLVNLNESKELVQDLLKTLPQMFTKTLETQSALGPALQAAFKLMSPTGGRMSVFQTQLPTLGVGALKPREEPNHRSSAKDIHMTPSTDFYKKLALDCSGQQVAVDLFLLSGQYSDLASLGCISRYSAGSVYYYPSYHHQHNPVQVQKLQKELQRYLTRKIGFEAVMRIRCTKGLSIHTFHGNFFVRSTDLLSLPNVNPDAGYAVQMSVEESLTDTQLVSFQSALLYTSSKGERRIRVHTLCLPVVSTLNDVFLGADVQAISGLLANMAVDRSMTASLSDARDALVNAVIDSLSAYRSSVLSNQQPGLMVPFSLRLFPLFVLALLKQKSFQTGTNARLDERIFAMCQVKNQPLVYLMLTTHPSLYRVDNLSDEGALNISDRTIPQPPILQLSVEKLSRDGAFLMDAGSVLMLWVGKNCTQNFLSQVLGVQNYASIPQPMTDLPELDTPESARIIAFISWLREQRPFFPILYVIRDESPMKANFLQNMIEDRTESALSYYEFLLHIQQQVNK
inactive: [1] -0.022 | [2] 0.02 | [3] 0.014 | [4] -0.027 | [5] -0.021

RANBP2 (UniProt P49792)
inactive: [1] -0.094 | [2] 0 | [3] 0.114 | [4] -0.085 | [5] -0.089

SLC1A3 (UniProt P43003)
inactive: [1] -0.031 | [2] 0.003 | [3] -0.016 | [4] 0.17 | [5] 0.039

RPS9 (UniProt P46781)
inactive: [1] 0.073 | [2] -0.19 | [3] -0.24 | [4] 0.134 | [5] 0

RBM12 (UniProt Q9NTZ6)
inactive: [1] -0.039 | [2] 0.023 | [3] 0.077 | [4] -0.064 | [5] -0.006

SFXN5 (UniProt Q8TD22)
inactive: [1] -0.079 | [2] 0.024 | [3] -0.11 | [4] 0.007 | [5] -0.061

SCAMP2 (UniProt O15127)
Sequence of UniProt O15127 (O15127 whole entry, looked up): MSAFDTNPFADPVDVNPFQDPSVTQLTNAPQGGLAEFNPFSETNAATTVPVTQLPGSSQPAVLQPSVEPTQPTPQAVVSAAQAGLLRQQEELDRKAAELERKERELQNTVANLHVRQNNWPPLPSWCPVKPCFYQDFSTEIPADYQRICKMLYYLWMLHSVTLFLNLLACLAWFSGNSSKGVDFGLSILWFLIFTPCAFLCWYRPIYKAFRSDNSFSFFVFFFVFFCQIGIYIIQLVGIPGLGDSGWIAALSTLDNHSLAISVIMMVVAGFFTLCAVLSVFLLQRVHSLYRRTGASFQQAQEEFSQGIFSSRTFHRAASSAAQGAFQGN
inactive: [1] 0.061 | [2] 0.026 | [3] -0.041 | [4] -0.105 | [5] -0.048

SIDT2 isoform 2 (UniProt Q8NBJ9)
inactive: [1] -0.005 | [2] -0.005 | [3] 0.018 | [4] -0.115 | [5] 0.088

RAP1GDS1 isoform 5 (UniProt P52306)
Sequence of UniProt P52306 (P52306 whole entry, looked up): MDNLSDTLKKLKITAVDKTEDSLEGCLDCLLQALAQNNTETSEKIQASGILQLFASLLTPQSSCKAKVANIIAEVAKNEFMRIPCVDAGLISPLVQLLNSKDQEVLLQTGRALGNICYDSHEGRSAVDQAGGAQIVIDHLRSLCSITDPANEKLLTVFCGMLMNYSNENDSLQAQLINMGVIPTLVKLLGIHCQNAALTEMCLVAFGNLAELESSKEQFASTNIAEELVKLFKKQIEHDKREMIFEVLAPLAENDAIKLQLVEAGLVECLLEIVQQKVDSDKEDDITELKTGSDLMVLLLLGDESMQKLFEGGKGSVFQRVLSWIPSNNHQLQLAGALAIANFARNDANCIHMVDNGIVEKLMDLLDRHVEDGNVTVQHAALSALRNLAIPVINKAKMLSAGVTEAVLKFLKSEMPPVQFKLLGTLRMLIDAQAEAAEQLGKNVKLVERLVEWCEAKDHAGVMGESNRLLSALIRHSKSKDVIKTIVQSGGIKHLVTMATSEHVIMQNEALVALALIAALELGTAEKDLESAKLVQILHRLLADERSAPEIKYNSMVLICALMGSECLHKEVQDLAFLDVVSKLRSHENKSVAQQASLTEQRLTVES
inactive: [1] -0.093 | [2] -0.01 | [3] 0.119 | [4] -0.001 | [5] -0.009

RAB3GAP2 (UniProt Q9H2M9)
inactive: [1] -0.023 | [2] -0.07 | [3] 0.051 | [4] 0.04 | [5] 0.001

RBM17 (UniProt Q96I25)
inactive: [1] -0.038 | [2] 0.017 | [3] 0.049 | [4] 0.003 | [5] -0.013

RNF14 (UniProt Q9UBS8)
inactive: [1] -0.031 | [2] -0.005 | [3] -0.048 | [4] -0.013 | [5] 0.03

RPS25 (UniProt P62851)
inactive: [1] 0.046 | [2] -0.166 | [3] -0.139 | [4] 0.09 | [5] 0.002

RPP25L (UniProt Q8N5L8)
Sequence of UniProt Q8N5L8 (Q8N5L8 whole entry, looked up): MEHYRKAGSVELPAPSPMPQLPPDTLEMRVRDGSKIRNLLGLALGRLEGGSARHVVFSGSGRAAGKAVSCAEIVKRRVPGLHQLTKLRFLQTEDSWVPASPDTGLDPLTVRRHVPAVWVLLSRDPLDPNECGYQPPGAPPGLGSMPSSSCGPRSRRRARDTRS
inactive: [1] 0.032 | [2] -0.018 | [3] 0.026 | [4] 0.143 | [5] 0.033

RARS (UniProt P54136)
inactive: [1] -0.057 | [2] -0.081 | [3] -0.02 | [4] 0.169 | [5] 0.024

RSPRY1 (UniProt Q96DX4)
inactive: [1] -0.009 | [2] 0.024 | [3] 0.012 | [4] -0.026 | [5] 0.029

SH3PXD2B (UniProt A1X283)
inactive: [1] 0.07 | [2] 0.029 | [3] 0.001 | [4] -0.038 | [5] -0.046

SHCBP1 (UniProt Q8NEM2)
inactive: [1] 0.018 | [2] -0.176 | [3] 0.138 | [4] -0.089 | [5] -0.056

ROCK2 (UniProt O75116)
Sequence of UniProt O75116 (O75116 whole entry, looked up): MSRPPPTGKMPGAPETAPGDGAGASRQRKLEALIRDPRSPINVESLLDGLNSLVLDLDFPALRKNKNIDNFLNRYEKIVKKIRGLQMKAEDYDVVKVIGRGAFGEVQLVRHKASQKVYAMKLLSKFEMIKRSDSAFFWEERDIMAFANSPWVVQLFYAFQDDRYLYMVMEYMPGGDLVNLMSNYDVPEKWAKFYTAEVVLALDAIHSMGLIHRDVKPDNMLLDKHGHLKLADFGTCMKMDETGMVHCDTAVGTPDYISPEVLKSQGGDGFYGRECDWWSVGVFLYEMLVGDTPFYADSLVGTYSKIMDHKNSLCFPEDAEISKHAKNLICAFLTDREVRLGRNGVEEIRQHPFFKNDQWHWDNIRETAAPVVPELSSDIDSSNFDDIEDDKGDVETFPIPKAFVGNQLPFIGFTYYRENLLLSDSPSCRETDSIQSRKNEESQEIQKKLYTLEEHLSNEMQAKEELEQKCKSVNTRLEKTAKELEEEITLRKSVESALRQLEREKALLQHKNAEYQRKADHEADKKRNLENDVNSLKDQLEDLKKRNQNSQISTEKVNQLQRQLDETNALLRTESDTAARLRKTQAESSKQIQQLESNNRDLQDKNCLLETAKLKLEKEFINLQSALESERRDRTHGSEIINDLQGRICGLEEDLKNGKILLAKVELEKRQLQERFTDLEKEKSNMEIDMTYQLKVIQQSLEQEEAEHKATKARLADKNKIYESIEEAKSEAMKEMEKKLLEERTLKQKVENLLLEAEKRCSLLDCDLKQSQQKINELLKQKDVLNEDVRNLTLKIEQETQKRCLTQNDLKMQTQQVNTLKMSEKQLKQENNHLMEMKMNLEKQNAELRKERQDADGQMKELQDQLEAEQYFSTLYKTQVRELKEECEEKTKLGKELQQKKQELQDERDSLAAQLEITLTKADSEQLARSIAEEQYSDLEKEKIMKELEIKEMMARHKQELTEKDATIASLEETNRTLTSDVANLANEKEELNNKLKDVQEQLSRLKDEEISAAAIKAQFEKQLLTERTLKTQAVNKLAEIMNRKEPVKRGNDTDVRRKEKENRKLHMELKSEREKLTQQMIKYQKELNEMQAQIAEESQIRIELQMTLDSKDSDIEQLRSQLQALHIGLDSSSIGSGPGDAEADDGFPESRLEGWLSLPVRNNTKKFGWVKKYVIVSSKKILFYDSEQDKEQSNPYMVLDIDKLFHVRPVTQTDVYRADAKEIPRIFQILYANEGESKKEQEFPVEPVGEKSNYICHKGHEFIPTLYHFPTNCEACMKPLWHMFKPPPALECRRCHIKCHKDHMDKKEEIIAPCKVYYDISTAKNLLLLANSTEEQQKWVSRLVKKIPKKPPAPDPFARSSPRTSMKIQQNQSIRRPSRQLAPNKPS
inactive: [1] -0.026 | [2] 0.003 | [3] 0.085 | [4] 0.024 | [5] -0.01

SLC18B1 (UniProt Q6NT16)
inactive: [1] 0.015 | [2] 0.028 | [3] 0.061 | [4] 0.009 | [5] -0.039

SDCBP (UniProt O00560)
inactive: [1] 0.029 | [2] -0.031 | [3] -0.067 | [4] 0.04 | [5] -0.102

SLC19A1 (UniProt P41440)
inactive: [1] -0.025 | [2] 0.065 | [3] 0.045 | [4] -0.013 | [5] 0.017

RPA1 (UniProt P27694)
inactive: [1] -0.032 | [2] 0.025 | [3] 0.087 | [4] -0.047 | [5] 0.011

RPAIN isoform 8 (UniProt Q86UA6)
Sequence of UniProt Q86UA6 (Q86UA6 whole entry, looked up): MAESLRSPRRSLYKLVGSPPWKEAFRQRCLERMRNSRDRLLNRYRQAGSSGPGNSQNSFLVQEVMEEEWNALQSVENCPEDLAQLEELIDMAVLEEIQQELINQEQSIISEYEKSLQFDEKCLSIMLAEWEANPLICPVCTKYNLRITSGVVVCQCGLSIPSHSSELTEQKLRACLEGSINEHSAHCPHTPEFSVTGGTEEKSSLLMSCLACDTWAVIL
inactive: [1] 0.026 | [2] 0.057 | [3] 0.046 | [4] -0.038 | [5] 0.006

SEC23A (UniProt Q15436)
Sequence of UniProt Q15436 (Q15436 whole entry, looked up): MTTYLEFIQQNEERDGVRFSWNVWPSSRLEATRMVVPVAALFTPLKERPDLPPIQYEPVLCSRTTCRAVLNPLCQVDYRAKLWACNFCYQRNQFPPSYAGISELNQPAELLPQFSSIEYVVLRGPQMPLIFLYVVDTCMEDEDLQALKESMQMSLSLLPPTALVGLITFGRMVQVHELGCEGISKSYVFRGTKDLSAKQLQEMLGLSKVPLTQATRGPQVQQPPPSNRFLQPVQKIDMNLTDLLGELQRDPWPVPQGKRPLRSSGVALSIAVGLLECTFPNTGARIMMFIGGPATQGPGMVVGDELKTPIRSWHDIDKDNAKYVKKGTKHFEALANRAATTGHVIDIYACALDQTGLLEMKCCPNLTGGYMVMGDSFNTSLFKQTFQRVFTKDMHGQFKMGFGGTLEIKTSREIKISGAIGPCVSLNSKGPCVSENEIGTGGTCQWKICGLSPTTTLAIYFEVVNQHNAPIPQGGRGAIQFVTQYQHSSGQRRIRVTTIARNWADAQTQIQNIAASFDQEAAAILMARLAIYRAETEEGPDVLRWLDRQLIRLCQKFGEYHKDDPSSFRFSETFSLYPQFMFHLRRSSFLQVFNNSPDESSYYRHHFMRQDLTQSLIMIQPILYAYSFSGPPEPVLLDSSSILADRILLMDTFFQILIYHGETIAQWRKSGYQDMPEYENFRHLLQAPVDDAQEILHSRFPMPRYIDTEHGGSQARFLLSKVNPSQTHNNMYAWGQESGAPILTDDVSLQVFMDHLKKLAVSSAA
inactive: [1] 0.006 | [2] 0.052 | [3] 0.078 | [4] 0.027 | [5] 0.075
